# In PubChem BioAssay (NCI):
# The panel holds about 83,000 compounds, 20% with a hit somewhere; the sample as a whole holds those more often.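 Results are percent growth after 48 hours of single-concentration exposure. 100 means growth as in untreated cells, lower positive values show inhibition; negative values down to -100 show cell death.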 Values without a mark were called inactive. Calls of active or inactive are those of the source. The calls were made as follows: active = growth percent below 10; inactive = the rest.
# What was measured:
# Assay in all cases: NCI-60 one-dose screen, 48 h (100 = growth as untreated, 0 = no growth, -100 = all killed)
# Settings in all cases: 10 µM
# SK-MEL-2 melanoma = tested on: SK-MEL-2 melanoma
# EKVX NSCLC = tested on: EKVX NSCLC
# SN12C renal = tested on: SN12C renal
# UO-31 renal = tested on: UO-31 renal
# TK-10 renal = tested on: TK-10 renal
# ACHN renal = tested on: ACHN renal
# A498 renal = tested on: A498 renal
# CCRF-CEM leukemia = tested on: CCRF-CEM leukemia
# MOLT-4 leukemia = tested on: MOLT-4 leukemia
Compound,growth (SK-MEL-2 melanoma),growth (EKVX NSCLC),growth (SN12C renal),growth (UO-31 renal),growth (TK-10 renal),growth (ACHN renal),growth (A498 renal),growth (CCRF-CEM leukemia),growth (MOLT-4 leukemia)
N#CCc1csc(Cc2ccccc2)n1,101%,105%,101%,88.7%,89.9%,109%,103%,94.2%,
O=C(Nc1cccc2c1CCCC2)c1cc2ccccc2cc1O,41.1%,59.8%,25.6%,17.5%,88.1%,38.4%,10.6%,20.9%,20.6%
COc1cc(-c2nn(-c3cccc(NC(=O)NCCNS(=O)(=O)c4ccc(Cl)cc4)c3)cc2-c2ccncc2)ccc1Cl,2.83% (active),29.8%,35.5%,21.1%,5.09% (active),11.3%,-10.5% (active),9.85% (active),
COc1ccc(-c2nnc(SCC(=O)Nc3ccc(C(=O)/C=C/c4ccccc4)cc3)n2-c2ccccc2)cc1OC,100%,120%,84.9%,69.2%,93.1%,98.9%,82.5%,93.6%,59.7%
CCC(=O)OC1CCC2C3CCC(=O)OC3C(C)(CCC(=O)O)CC12C (stereo unspecified),12.7%,8.81% (active),55.5%,47.1%,47%,43.9%,-71.5% (active),-14.8% (active),-0.59% (active)
CCOC(=O)c1cc(C(=O)c2ccc(OC)c(OC)c2)n2ccncc12,96%,106%,102%,71.3%,123%,88.1%,94.6%,101%,
CCOC(=O)c1cc(C(=O)c2cc(OC)cc(OC)c2)n2ncc3ccccc3c12,15.4%,61.5%,39.9%,19%,-8.97% (active),2.48% (active),16.5%,23.5%,29%
Nc1ccc(/C=N/Nc2ccnc3c(O)cccc23)c2cccnc12,74.1%,61.8%,76.9%,55.8%,97.7%,52.9%,118%,14.4%,14.5%
O=C(NCCCNS(=O)(=O)c1ccc(Cl)cc1)Nc1ccc(-n2cc(-c3ccncc3)c(-c3ccc(Cl)c(O)c3)n2)cc1,43.4%,61.7%,46.1%,40.9%,62.5%,26.4%,50.1%,23.5%,15.6%
CCNCC(=O)Nc1ccc(C(=O)OCC)cc1,102%,104%,98.6%,95%,86.2%,108%,86%,96.4%,87.5%
Nc1nccc(OCCO)n1,99.5%,97.8%,107%,91%,90%,108%,114%,113%,99.9%
CCOC(=O)C(C)(c1ccccc1)c1ccccc1,114%,102%,102%,94%,102%,112%,105%,103%,109%
CCN(CC)CC(=O)N(CC)c1ccc(C)c(Cl)c1,99.5%,105%,101%,90.7%,93.6%,117%,86.8%,93.8%,65.1%
CCOS(=O)(=O)c1c(C(C)C)cc(C(C)C)cc1C(C)C,96.9%,97.8%,98.3%,92.2%,95.1%,104%,117%,121%,97.6%
O=S(=O)(O)c1ccc(Cl)cc1,95.9%,105%,100%,88.7%,88.2%,104%,110%,106%,98.7%
Oc1ccc(/C=N/N=C2c3ccccc3-c3ccccc32)c(O)c1,80.9%,78.4%,56.1%,56.1%,108%,70.1%,95.6%,60.4%,77.9%
COc1cc(-c2nn(-c3cccc(NC(=O)CN4CCOCC4)c3)cc2-c2cccnc2)ccc1Cl,82.1%,95.8%,85.4%,68.6%,125%,87.6%,93.3%,70.9%,74.3%
S=c1cnc2ccccc2[nH]1,95.6%,107%,104%,76.6%,112%,101%,99%,103%,91.7%

Compound,growth (SK-MEL-2 melanoma),growth (EKVX NSCLC),growth (SN12C renal),growth (UO-31 renal),growth (TK-10 renal),growth (ACHN renal),growth (A498 renal),growth (CCRF-CEM leukemia),growth (MOLT-4 leukemia)
CCOC(=O)c1cc(C(=O)c2cc(OC)c(OC)c(OC)c2)n2nc(C)ccc12,27.7%,88.3%,60.1%,39.9%,78%,49.4%,23.4%,17.1%,18.4%
Cc1cc(=O)n2nnc3cc(Cl)c(Cl)cc3n12,102%,92.6%,107%,81.3%,102%,90.2%,138%,23.1%,59.2%
COC(=O)C1(O)NC(=C(C#N)C#N)C(C#N)=C1C(=O)c1ccc(OC)c(OC)c1 (stereo unspecified),104%,113%,96.7%,86.7%,122%,108%,93.6%,92.1%,92.1%
CN1CCN(CC(=O)Nc2cccc(-n3cc(-c4ccncc4)c(-c4ccc(Cl)c(O)c4)n3)c2)CC1,28.2%,63.6%,64.9%,50.2%,103%,44.7%,35.6%,23.9%,26.4%
COc1cc(-c2nn(-c3cccc(NC(=O)CCN4CCN(Cc5ccccc5)CC4)c3)cc2-c2ccncc2)ccc1Cl,-31.2% (active),48.2%,41.7%,15.6%,26.1%,24.1%,-8.39% (active),4.24% (active),5.06% (active)
CCN(CC)CCOc1cccc2c1C(=O)c1ccccc1C2=O,91.8%,95.2%,90.9%,62.2%,97.6%,92.5%,87.5%,92.6%,96.4%
Cc1ccc(Cl)cc1NC(=O)CCl,86.9%,119%,84%,91.3%,96%,104%,105%,28.4%,32%
O=C1c2ccccc2C(=O)c2c1ccc(C(Br)Br)c2[N+](=O)[O-],77.5%,46.8%,34.4%,50.6%,73.2%,-16.1% (active),26.6%,-43.4% (active),-45.5% (active)
COc1cc(CNC(=O)C2CSC3(C)c4ccccc4C(=O)N23)cc(OC)c1OC (stereo unspecified),89.3%,108%,91.6%,90.3%,102%,97.4%,90.5%,90.7%,81.2%
CN(C)c1ccc(/C=N/NC(=O)c2cccc3ccccc23)c(Cl)c1,28%,45.2%,42.9%,57.5%,63.8%,51.2%,-3.25% (active),10.1%,15.5%
COc1cc(-c2nn(-c3cccc(NC(=O)CCN4CCN(c5ccccc5)CC4)c3)cc2-c2ccncc2)ccc1Cl,-0.713% (active),38.1%,32.4%,37.8%,23.5%,18%,5.91% (active),17.8%,15.4%
CCOC(=O)c1cc(C(=O)c2ccc(OC)c(OC)c2)n2c1ccc1ccc3cccnc3c12,19%,78.6%,62.1%,44%,70.5%,47.4%,-5.4% (active),19.9%,33.8%
CCOC(=O)/C(=C(\C)N)C1CC(=O)NC1=O (stereo unspecified),123%,102%,96.5%,87.9%,118%,94%,107%,96.2%,104%
O=C(Nc1ccc2c(O)cc(S(=O)(=O)O)cc2c1)c1ccc([N+](=O)[O-])cc1,102%,93.7%,98.8%,91.4%,102%,107%,97.9%,88.5%,63.7%
CCN1CCN(CCC(=O)Nc2cccc(-n3cc(-c4ccncc4)c(-c4ccc(Cl)c(OC)c4)n3)c2)CC1,-19.5% (active),54.5%,38.8%,34.6%,44.7%,37.2%,-14.1% (active),1.32% (active),2.89% (active)
COc1cc(-c2nn(-c3cccc(NC(=O)NCCNC(=O)c4cccc(C(F)(F)F)c4)c3)cc2-c2ccncc2)ccc1Cl,21.5%,60.1%,75.2%,62.1%,90%,48.4%,33%,20.6%,27.3%
S=C(NCc1ccccc1)NCc1ccccc1,97.9%,102%,96.3%,87.1%,83.2%,105%,80%,95.9%,94.9%
COc1ccc2nc(-c3ccc(Cl)cc3)cc(-c3nnc(SC/C(=N\O)c4ccccc4)n3-c3ccccc3)c2c1,89.9%,96.2%,95.8%,78.2%,111%,90.2%,96.3%,59.3%,47.5%
